Screening data as filed in PubChem.
NS1 function inh = qHTS Assay for Inhibitors of Influenza NS1 Protein Function; AID 2326, 2010; Potency, µM (highest dose often 46.1 µM), for inactives: top-dose activity, positive = more growth; 0.4% of 270,000 active; calls by dose curve; further: potency means the concentration at half of the fitted maximal effect; actives are rising curves; nearly all actives have a fitted effect of over 50% in size
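A cell-based growth assay was used: compounds that relieve NS1-induced slow growth of budding yeast raise OD600. Assay medium was yeast nitrogen base with ammonium sulphate and -URA supplement, pH 6.0, with 2% galactose.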
Pf growth 48h = Primary qHTS for delayed death inhibitors of the malarial parasite plastid, 48 hour incubation; 5.9% of 310,000 active; P. falciparum luciferase growth in erythrocytes, 48 h; Potency, µM (highest dose often 28.7 µM), for the others: at the top dose activity change, negative = inhibition, actives largely listed as inhibitors; further: potency means the concentration at half of the fitted maximal effect; on the % scale 0 is the no-effect control and ±100 the full control effect
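Erythrocytes infected with P. falciparum carrying an integrated firefly luciferase reporter (2% hematocrit, 0.1% parasitemia final) were exposed to compounds in RPMI 1640 with 0.5% Albumax at 37 C, 5% CO2. Growth inhibition was scored as reduced luminescence.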
Pf growth 96h = Primary qHTS for delayed death inhibitors of the malarial parasite plastid, 96 hour incubation | P. falciparum luciferase reporter growth, 96 h | Potency, µM (top dose mostly 28.7 µM), inactives show at the top dose activity change, negative = inhibition, most hits filed as inhibitors | 6.9% of 320,000 active | AID 504834, 2011; further: potency means the concentration at half of the fitted maximal effect; on the % scale 0 is the no-effect control and ±100 the full control effect
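Plates of compound plus infected erythrocytes (2% hematocrit, 0.05% parasitemia final) incubate 96 hours, 37 C, 5% CO2. Detection reagent added; reduced luminescence from the parasites' luciferase reporter flags inhibition.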
Giardia FBPA inh = qHTS Assay for Inhibitors of Fructose-1,6-bisphosphate Aldolase from Giardia Lamblia; 0.71% of 290,000 active; purified Giardia FBPA; Potency, µM (doses to about 59.6 µM), for inactives: at the top dose activity, negative = inhibition, usual class: inhibitors; further: potency means the concentration at half of the fitted maximal effect; on the % scale 0 is the no-effect control and ±100 the full control effect; nearly all actives have a fitted effect of over 55% in size
Target sequence (A8B2U2 whole entry, looked up): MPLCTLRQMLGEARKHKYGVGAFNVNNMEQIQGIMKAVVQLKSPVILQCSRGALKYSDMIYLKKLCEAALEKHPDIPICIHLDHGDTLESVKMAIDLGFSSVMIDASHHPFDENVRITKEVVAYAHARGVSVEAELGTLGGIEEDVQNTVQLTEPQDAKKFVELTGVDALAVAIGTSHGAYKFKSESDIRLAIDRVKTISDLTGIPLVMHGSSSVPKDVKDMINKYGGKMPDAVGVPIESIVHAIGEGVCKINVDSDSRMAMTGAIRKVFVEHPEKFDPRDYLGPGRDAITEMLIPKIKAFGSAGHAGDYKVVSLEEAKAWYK
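Giardia FBPA (40 nM reagent) was preincubated 10 min at RT with compound (up to 57.5 uM final), then substrate plus GAPDH/TPI/NAD/arsenate coupling system with diaphorase/resazurin was added; resorufin fluorescence (525/598 nm) was read after 20 min.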
Shiga toxin inh = A qHTS for Small Molecule Inhibitors of Shiga Toxin; 9.2% of 290,000 active; AID 2315, 2010; Vero cells, Shiga toxin protein synthesis inhibition reporter; inhibition, % at 38.7 µM; in the data active means inhibition mostly above about 28%, no sharp cut-off; inactive means mostly below about 43%; further: 0% is about no effect
Cycloheximide cs = Cycloheximide Counterscreen for Small Molecule Inhibitors of Shiga Toxin; max response, %; cell reporter, cycloheximide protein synthesis inhibition counterscreen; 12% of 300,000 active; AID 2314, 2010; in the data active means max response mostly above about 13%, no sharp cut-off; inactive means mostly below about 14%; further: read at 38.3 µM for the half of the compounds with a filed dose; 0% is about no effect
An asterisk follows results filed as active; ? = inconclusive; · = no result shown; [ ] = another dose, or the depositor's remark. An excerpt weighted towards active compounds, which were near 21% of everything screened. Unless noted, the call rests on the fitted dose curve; in most records, active means well fitted curve in the direction sought with a large enough effect; inconclusive means small, poorly fitted or top-dose-only effect, or another doubt; inactive means no such curve, though single readings can be large; an effect the other way counts as inactive or inconclusive.

SMILES	NS1 function inh	Pf growth 48h	Pf growth 96h	Giardia FBPA inh	Shiga toxin inh	Cycloheximide cs
Cc1cc(N2C(=O)C(O)=C(C(=O)c3cc4ccccc4o3)C2c2cccs2)no1 (stereo not given)	-1%	-8%	-8%	·	40	19*
Cc1cc(C)c2c(N)c(C(=O)N/N=C/c3ccccc3)sc2n1	0%	113%	75%	-8%	121*	59*
O=c1[nH]nc(-c2ccc(F)cc2)cc1-c1ccccc1	1%	-2%	?	7%	-9	-2
Cc1ccc(C)c(Nc2ccc(C(=O)NCCc3ccccc3)cn2)c1	-20%	?	55%	10%	14	22*
Cc1nc2ccccn2c1-c1csc(Nc2ccc(C(=O)O)cc2)n1	-2%	?	?	-24%	-3	-6
O=C(CCc1nc2ccccc2[nH]1)Nc1ccccc1	-7%	3%	-18%	-1%	2	17
COc1ccc(CSc2nc(CSC)cc(N3CCOCC3)n2)cc1	-47%	12µM*	?	-7%	-7	5
O=C(Nc1ccc(F)cc1)c1cc2cc(Cl)ccc2[nH]1	-5%	·	-5%	6%	32*	16*
CC1CCCC(C)N1CC(O)COCc1ccccc1F (stereo not given)	0%	-10%	-1%	-28%	-4	-8
CCc1ccc(NCc2nc3ccccc3c(=O)[nH]2)cc1	2%	-61%	-40%	0%	88*	25*
Cc1ccc2c(c1)nnn2C1CCN(CC(=O)Nc2ccc3c(c2)OCCO3)CC1	-17%	-28%	-11%	6%	22	26*
Cc1cc(C(=O)N/N=C/c2cccnc2)n[nH]1	0%	27%	26%	0%	22	2
CCOc1ccc(CCNC(=O)c2cc(C)nc3ccccc23)cc1OCC	3%	-22%	?	·	-20	-1
O=C(Cc1ccc(Br)cc1)NC1CCCc2ccccc21 (stereo not given)	-3%	-11%	-14%	4%	-5	5
CCn1nc(C)c(NC(=O)CCSc2nc(-c3ccco3)cc(C(F)(F)F)n2)c1C	-29%	-16%	93%	·	-2	9
CCCC(=O)N1CCN(c2ccc([N+](=O)[O-])c(NC(C)c3ccccc3)c2)CC1 (stereo not given)	-57%	12µM*	9.3µM*	-17%	-20	-6
CN[C@H](C)CCC=C(C)C	·	0.15µM*	?	·	·	·
Cn1nc(C(C)(C)C)cc1C(=O)Sc1cccc(Br)c1	0%	15%	15%	2%	-4	1
Cc1cccc(NC(=O)N2CCCC2C(=O)NCc2ccccc2)c1 (stereo not given)	4%	-9%	9.3µM*	7%	·	-2
CN(C)c1ccncc1C(=O)Nc1ccc(F)cc1F	-1%	131%	?	2%	2	0
CC(=O)Nc1ccc(S(=O)(=O)N2CCC(C(=O)NCc3ccncc3)CC2)cc1	-2%	7%	-5%	·	-3	1
CC1=NN(C(N)=S)C(=O)C1N=Nc1c(Cl)cc([N+](=O)[O-])cc1Cl (stereo not given)	-115%	?	9%	20%	27*	18*
Cc1ccc(-c2nc3cc(Cl)ccc3o2)cc1	7%	299%	·	10%	123*	46*
COc1ccccc1CN1CC(C(=O)N(C)Cc2ccncc2C)CCC1=O (stereo not given)	12%	21%	0%	·	-3	-2
O=C(NC1CCCC1)C(c1cccs1)N(C(=O)c1ccco1)c1ccc2c(c1)OCCO2 (stereo not given)	2%	?	15%	-6%	52*	15*
SMILES	NS1 function inh	Pf growth 48h	Pf growth 96h	Giardia FBPA inh	Shiga toxin inh	Cycloheximide cs
COc1ccc(-c2nc(CS(=O)CC(=O)NCc3ccc(F)cc3)c(C)o2)cc1 (stereo not given)	25%	?	?	2%	-6	1
COc1cc2c(cc1OC)CN(C(=O)Cc1c(F)cccc1Cl)CC2	-14%	0%	5%	2%	-11	-2
C[C@@H]1Cc2c(Cl)cc(C(=O)N[C@@H](Cc3ccccc3)C(=O)O)c(O)c2C(=O)O1	·	·	·	10%	-13	-4
Cc1ccc(NS(=O)(=O)c2cccc(C(=O)N/N=C/c3ccc4c(c3)OCCO4)c2)c(C)c1	37%	12%	?	-1%	30	14*
COc1ccc(N(CC(=O)NC2CC3CCC2C3)S(=O)(=O)c2ccc(C)cc2)cc1 (stereo not given)	-22%	-18%	13µM*	·	-7	2
CCOc1cc(CN2CCCC(CNC(=O)c3ccc(F)cc3)C2)ccc1OC (stereo not given)	5%	?	?	-1%	5	1
Cc1cccc(C(=O)Nc2ccc(N3CCN(c4ccc(C(F)(F)F)cn4)CC3)nc2)c1	0%	?	-9%	1%	-3	-2
Nc1ccc(O)c([N+](=O)[O-])c1	·	11%	?	·	·	·
Cc1cc(C)n(-c2nc3ccccc3c(=O)n2OCc2ccc(Cl)cc2)n1	-10%	?	?	-8%	11	1
COC(=O)c1c(C)[nH]c(C(=O)C(C)OC(=O)c2cnc(C)cn2)c1C (stereo not given)	·	8%	?	·	·	·
O=C(NN=C1CCCC1)c1n[nH]c2c1CCC2	-1%	0%	?	3%	27	24*
Oc1ccc(CNCc2ccc3c(c2)OCO3)c2cccnc12	·	8.3µM*	?	·	·	·
CCOC(=O)Cn1cc(C(=O)c2ccccc2F)c2ccccc21	-12%	74%	53%	-2%	45	17*
COc1ccc(-c2cc(=S)ss2)cc1	·	28%	?	·	·	·
COc1cccc(CN2C(=O)C(C)N(C(=O)c3ccccc3)c3ccccc32)c1 (stereo not given)	-5%	?	10µM*	14%	5	0
COc1ccccc1N1CCN(C2CCCN(C(=O)CCc3cnn(C)c3)C2)CC1 (stereo not given)	5%	-2%	-1%	-10%	-7	-3
CCN(CC)CC(=O)Nc1ccc2c(c1)N(C(=O)CN(CC)CC)c1ccccc1CC2	3%	10µM*	·	-26%	-19	14
CCCCN1C(=O)C(=O)N(CC(=O)Nc2sc(C)c(C)c2C(=O)OC)C1=O	·	-8%	-16%	·	·	·
COc1ccc(Cl)cc1NC(=O)CCc1nnc2ccc(N3CCC4(CC3)OCCO4)nn12	-12%	?	-17%	2%	-7	1
CC(C)OC(=O)NC(C)(C)COC(=O)Nc1cccc(Cl)c1	-21%	?	-23%	-13%	-2	14*
O=C(Nc1ncc(Cl)cn1)c1cccs1	-14%	·	64%	2%	59*	45*
CC(C)(CN1CCCC1)NS(=O)(=O)c1ccccc1	5%	34%	0%	-6%	-6	-3
